Screening data: PubChem BioAssay, National Center for Advancing Translational Sciences (NCATS)
Sampled rows, rich in hits. Any-hit rate of the full collection: about 2.9%.
GLP1R cytotox = cytotoxicity counter-screen for GLP-1 receptor inverse agonists | HEK293 cAMP-luciferase reporter cells, luminescence, 24 h | Potency, µM (top dose mostly 38.3 µM), inactives show at the top dose activity change, negative = inhibition, most hits filed as inhibitors | hit rate 0.13% among 410,000 | AID 624418;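 note: loss of luciferase light is scored as toxicity; potency is the fitted concentration of half-maximal effect; % is set by controls: 0 for no effect and ±100 for the full control effect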
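Step one: seed cells (200 cells/uL, DMEM with 10% Nu serum, 1% pen-strep). Step two: 12-hour incubation at 37 deg C. Step three: pin 23 nL compound, incubate 24 hr. Step four: add luciferase reagent, read luminescence 12 min later.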
GLP1R inv ag = GLP-1 receptor (human) inverse agonism; P43220; HEK293 GLP-1R CRE-luciferase, luminescence, 24 h; GLP-1R form is constitutively active; Potency, µM (doses to about 38.3 µM), without a hit: top-dose activity change, negative = inhibition, most hits filed as inhibitors; hit rate 1.6% among 410,000; AID 624417; note: potency is the fitted concentration of half-maximal effect; % is set by controls: 0 for no effect and ±100 for the full control effect; nearly all actives have a fitted effect of over 55% in size
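Inverse agonism was detected as reduced cAMP-driven luciferase luminescence after 24 h compound treatment. The cells were HEK293 clones expressing constitutively active human GLP-1R with the reporter. Reporter-only and GPR119 cell lines served as counterscreen controls.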
p53 reactivation = restores transcriptional activity of mutant p53; H1299 p53-A138V BP100-luciferase reporter, luminescence, 24 h; Potency, µM (titrated, usually from 92.2 µM), without a hit: at the highest dose activity change, positive = activation, actives largely listed as activators; hit rate 0.063% among 320,000; note: potency is the fitted concentration of half-maximal effect; % of control where 0% means no effect; nearly all actives have a fitted effect of over 45% in size
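H1299 (p53-null), stable ts p53-A138V + BP100-Luc; 1000 cells/well, Opti-MEM/10% FBS; cpd 4 pt, 1:5; 24 h, 37 deg C, 5% CO2; detection reagent 10 min RT; luminescence.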
GLP1R ag = GLP-1 receptor (human) agonism; HEK293 GLP-1R CRE-luciferase, luminescence, 4-6 h; cells express a hypersensitive GLP-1R form; Potency, µM (series often up to 45.6 µM), without a hit: at the top dose activation, hits mostly activators; hit rate 0.007% among 380,000; AID 624172; note: potency is the fitted concentration of half-maximal effect; % of control where 0% means no effect
ClpP mod = qHTS Assay for Activators of ClpP | purified B. subtilis ClpP, FRET peptide cleavage, 20 min | Potency, µM (top dose mostly 57.5 µM), without a hit: top-dose activity change, negative = active | hit rate 1.9% among 340,000; active = well fitted falling curve with a large enough effect; inconclusive = small, poorly fitted or top-dose-only effect; inactive = no such curve, though single readings can be large or run the other way; note: potency is the fitted concentration of half-maximal effect; the source files actives as falling curves though it sought activators and does not explain the sign; nearly all actives have a fitted effect of over 65% in size
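Buffer: 100 mM Tris/HCl pH8, 100 mM KCl, 0.05% low protease BSA, 2.5% glycerol, 0.01% Tween-20. ClpP 10 microg/mL final; 20 min RT; delta FRET normalized to ADEP and DMSO controls.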
LDHA block = blocks human lactate dehydrogenase A. activity change, % (values are at about 110 or 230 µM). AID 1347041. hit rate 0.15% among 480,000. purified LDHA, NADH/diaphorase-resazurin fluorescence; stronger effect = lower value; in the data active = activity change below about -30%; inconclusive = mostly about -25% to -30%;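 note: plate controls were DMSO wells for no effect and wells without enzyme for full effect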
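Enzyme activity of human lactate dehydrogenase 5 (2 nM; 0.06 mM NADH, 0.2 mM pyruvate, 5 min, RT) is measured via a resazurin/diaphorase fluorescence readout of residual NADH.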
* = called active by the depositor; ? = inconclusive; nt = no result given. Unless noted, calls come from the whole dose curve; as a rule, active = well fitted curve in the direction sought with a large enough effect; inconclusive = small, poorly fitted or top-dose-only effect, or another doubt; inactive = no such curve, though single readings can be large; an effect the other way counts as inactive or inconclusive.

SMILES | GLP1R cytotox | GLP1R inv ag | p53 reactivation | GLP1R ag | ClpP mod | LDHA block
O=C(Nc1ccc(F)cc1)C(NC1CCCCC1)c1ccccc1 (centres undefined) | 19% | 7.9µM* | 4% | 8% | nt | -8
NC(=O)c1cc2ccncc2c2ccccc12 | -14% | 1µM* | 8% | -6% | 4% | -13
COc1cc(/C=C(\C#N)C(=O)NCc2ccccc2)ccc1OCc1ccc(C(=O)O)cc1 | -6% | 13% | -2% | -2% | -5% | -13
COc1ccc(C2/C=C\CN(C(=O)c3ccc(C)cc3)[C@H](Cc3ccccc3)C(=O)N2Cc2ccc(F)cc2)cc1 (some centres undefined) | -8% | 10µM* | -2% | 0% | 1% | 1
CCOC(=O)Cc1c(C)nc2c(-c3ccccc3)c(-c3ccccc3)[nH]n2c1=O | ? | -12% | 4% | -7% | 22µM* | 3
CNC1=C(N(C(C)=O)c2ccc(Br)cc2)C(=O)c2ccccc2C1=O | ? | ? | -40% | -16% | -2% | 30
COc1ccc(-c2nn3c(C4CCCCC4)nnc3s2)cc1OC | -7% | 0% | -7% | 2.5µM* | ? | -1
FC(F)(F)c1cc(-c2ccco2)nc(-n2nc(C(F)(F)F)cc2C2CC2)n1 | 4% | 0% | 8% | 10% | 28µM* | 8
COC1CCCN(Cc2nc(Cc3ccccc3F)no2)C1 (centres undefined) | -1% | 3% | 2% | 2% | 0% | -17
O=C(/C=C/C(=O)NCc1cccs1)NCc1cccs1 | 5% | 4% | 0% | 4% | nt | -14
Cc1cc(=O)oc2cc(Oc3ncccn3)ccc12 | -17% | 13% | 1% | 6% | 32µM* | -3
CCOc1cc2c(C#N)c(N(CC)CC)nc(N)c2c(N)n1 | -14% | 42% | nt | -6% | 5% | 15
C=CCSc1nnc(-c2cc3c(C(F)(F)F)nn(C)c3s2)n1C | -14% | 13% | -4% | 0% | -2% | -6
O=C(O)CCC(=O)N1N=C(c2cccs2)CC1c1ccc2nccnc2c1 (centres undefined) | nt | nt | nt | nt | nt | -16
COc1cccc(CNCC(=O)NC(=O)NC2CCCC2)c1 | -5% | ? | 17% | -2% | nt | -25
Cn1c(N)c(C(=O)COC(=O)COc2cccc(Br)c2)c(=O)n(C)c1=O | -1% | 0% | 1% | 7% | 1% | -1
COc1cccc(NC(=S)Nc2ccc(O)cc2)c1 | 5% | 10% | 5% | -3% | 1% | 5
CNc1ccc(/C=C2\C=Cc3ccccc32)cc1Br | nt | nt | nt | nt | -1% | -7
COc1cc(/C=C2\SC(=O)N(CC(=O)Nc3ccc(C)cc3)C2=O)cc(Cl)c1OCC(=O)O | 0% | -8% | nt | -5% | -10% | 0
O=C(Nc1ccc(OC(F)(F)C(F)F)c(NC(=O)c2ccc(F)cc2)c1)c1ccc(F)cc1 | 0% | 0% | nt | 3% | -1% | 0
CC(C)(C)c1ccccc1NC(=O)CSc1nc(-c2cccs2)cc(C(F)(F)F)n1 | 1% | -8% | nt | 1% | ? | -6
Cc1cccc(CCN=c2c([N+](=O)[O-])nn(-c3ccccc3)n2O)c1 | -27% | ? | ? | 9% | -5% | 2
O=C(NC1C2CC3CC(C2)CC1C3)c1ccc2c(c1)OCO2 (centres undefined) | 2% | ? | 6% | -4% | 20µM* | -7
O=C(Nc1ccccc1N1CCCCC1)C1CCN(S(=O)(=O)c2ccccc2C(F)(F)F)CC1 | -5% | 7.9µM* | -5% | 8% | nt | 1
CCN1CCN(CC(=O)Nc2cc(S(=O)(=O)N(CC)c3ccccc3)ccc2Cl)CC1 | ? | 10µM* | -13% | 8% | nt | -1
SMILES | GLP1R cytotox | GLP1R inv ag | p53 reactivation | GLP1R ag | ClpP mod | LDHA block
COc1ccccc1-c1nc(-c2ccc(C)nc2OC)no1 | 26% | 58% | ? | 24% | 14µM* | -10
CCCCNC(=O)c1nn(-c2ccc(CC)cc2)nc1CO | -8% | -26% | nt | nt | ? | -5
O=C(Nc1ccc(Cl)cc1)N1CCC(CO)(Cc2ccccc2)CC1 | -15% | 7.9µM* | 1% | 10% | nt | 1
Cn1ccnc1SCC(=O)c1ccc(Cl)cc1 | -14% | 21% | ? | 3% | nt | -1
C[C@H](NC(=O)N1CCn2c1nc1ccccc12)C(=O)NCc1ccco1 | -5% | -18% | -8% | 9% | nt | 1
Cc1cc(=O)oc2cc(OCC(=O)N3CCc4ccccc4C3)ccc12 | -17% | -20% | -19% | -2% | 25µM* | -2
CC1CC(C)CN(S(=O)(=O)c2ccc(C(=O)NCc3ccc4c(c3)OCO4)cc2)C1 (centres undefined) | 22% | 10µM* | 0% | 5% | -9% | 6
Cc1ccc(Cc2c(-c3cccc(Cl)c3)nc3cc(C)c(Br)c(C)n23)cc1 | 6% | 3.2µM* | nt | 1% | -18% | -6
Cc1ccccc1CN1CCc2c(OCC(=O)N3CCCc4ccccc43)cccc2C1=O | -16% | 10µM* | -1% | -3% | -3% | -5
COC(=O)C(CC(=O)c1ccccc1)CC(=O)c1ccccc1 | -1% | -7% | ? | 2% | -1% | 0
Cc1cc(NC(=O)CSc2nc(-c3ccc(F)cc3)cs2)no1 | -3% | 16% | 2% | -1% | 0% | 2
OCC1(Cc2ccccc2F)CCCN(CC2CCCCC2)C1 (centres undefined) | -17% | ? | nt | 24% | nt | -2
COc1ccc(C(c2nnnn2CC2CCCO2)N2CCC(C(N)=O)CC2)cc1 (centres undefined) | -12% | 1% | -4% | -12% | 28µM* | -6
COc1ccccc1-c1nc(-c2ccccn2)no1 | -1% | 3.5µM* | -8% | -23% | -19% | 4
COc1ccc(-c2nsc3c(N4CCCCC4C)ncnc23)cc1 (centres undefined) | 39% | 0.28µM* | -11% | -12% | -29% | 1
CCC(=O)Nc1cc2c(C)cc(=O)oc2cc1C | -10% | 0% | -1% | -2% | 32µM* | 0
CCOc1cc(S(=O)(=O)N2CC=C(c3ccc(F)cc3)CC2)c(OCC)cc1-n1cnnn1 | ? | ? | -6% | -1% | ? | -5
O=C(Nc1ccccc1)Nc1cc(Cl)cc(Cl)c1 | ? | 2.8µM* | 16% | -47% | -1% | -2
CCC(C)NC(=S)Nc1ccc2nc(N3CCN(CC)CC3)cc(C)c2c1 (centres undefined) | ? | 3.5µM* | 4% | -1% | ? | -1
